Among the data in PubChem BioAssay AID1851 (National Center for Advancing Translational Sciences (NCATS), 2009) are AC50 and activity, negative = inhibition values, retold here.

Among all 16,000 compounds or so, about 5,700 (36%) were called active. About 24% were inconclusive and are not listed. Calls follow the shape of the dose curve; as a rule, active = well fitted curve in the direction sought with a large enough effect; inconclusive = small, poorly fitted or top-dose-only effect, or effect the other way; inactive = no such curve, though single readings can be large or run the other way. This is one part of the list.
% is scaled to controls: 0 for no effect and ±100 for the full control effect.

This assay deals with Cytochrome P450 1A2 (Homo sapiens) (UniProt P05177). In words: Cytochrome panel assay with activity outcomes. As to conditions: recombinant CYP, pro-luciferin dealkylation, luminescence, p450-cyp1a2; series mostly up to 57.1 µM.
Cytochrome P450 1A2 (Homo sapiens), sequence (P05177 whole entry, looked up): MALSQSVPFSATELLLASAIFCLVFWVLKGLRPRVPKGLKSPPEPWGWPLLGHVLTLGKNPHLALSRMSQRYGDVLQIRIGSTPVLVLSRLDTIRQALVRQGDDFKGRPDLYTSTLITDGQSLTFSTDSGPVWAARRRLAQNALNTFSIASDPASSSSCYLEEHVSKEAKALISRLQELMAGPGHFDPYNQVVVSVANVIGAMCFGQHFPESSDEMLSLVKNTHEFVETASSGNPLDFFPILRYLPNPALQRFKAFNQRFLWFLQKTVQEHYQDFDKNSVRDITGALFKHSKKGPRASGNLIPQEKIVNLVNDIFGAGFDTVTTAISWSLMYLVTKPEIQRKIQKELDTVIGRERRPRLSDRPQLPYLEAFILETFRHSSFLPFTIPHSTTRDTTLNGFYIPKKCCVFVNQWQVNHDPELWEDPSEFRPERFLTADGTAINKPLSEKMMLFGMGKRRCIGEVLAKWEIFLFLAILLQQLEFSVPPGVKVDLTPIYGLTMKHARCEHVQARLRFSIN
In general, AC50 refers to the concentration giving half of the maximal activity seen. Take `CCNc1nc(NCC)nc(ON=C(C)C)n1`: the half-maximal activity concentration (AC50) was 14.1 µM (active).

In the case of `NC(=O)c1ncn([C@@H]2O[C@@H](CO)[C@@H](O)[C@H]2O)c1O`, the AC50 entry is “inactive”. Still for that read-out and setting: the figure for `COc1cc(/C=N\Nc2nc3ccccc3[nH]2)cc(OC)c1OC` is 10 µM (active); for `COc1ccc(/C=C/C(=O)Oc2cccc(/C=N/NC(=O)COc3c(C)cccc3C)c2)cc1` it is “inactive”; for `O=C(N/N=C/c1ccc([N+](=O)[O-])o1)c1cc(-c2ccncc2)nc2ccccc12` it is 15.8 µM (active).

Take `CC(C)(CC(=O)Nc1ccccc1)C(=O)O`: the activity, negative = inhibition is -15.9% [at 11.4 µM] (inactive).

For `O=C(NCCc1cccs1)C1CC(c2c(Cl)cccc2Cl)=NO1` (stereo not given), the AC50 was 0.501 µM (active).

Consider `COC(=O)C(C)(C(=O)OC)c1ccc([N+](=O)[O-])cn1`, for which the AC50 result is “inactive”.

As to `CN(C)S(=O)(=O)Oc1ccsc1C(=O)Nc1cccc(Cl)c1`, the AC50 was 1.41 µM (active). The same measure, in the same setting: the entry for `CC(C)(C)C1CCc2c(C(=O)N/N=C/c3cccs3)csc2C1` (stereo not given) is “inactive”.

As for `c1ccc2c(c1)C(=Nc1ccc(N=C3c4ccccc4-c4ccccc43)cc1)c1ccccc1-2`, the activity, negative = inhibition was -19.6% [at 2.29 µM] (inactive). Take `CCCCN1C(=O)C(NC(=O)CC(C)C)(C(F)(F)F)C2=C1CC(C)(C)CC2=O` (stereo not given): the AC50 entry was “inactive”. Same read-out and setting: the figure for `CC#CCCCC(=O)Nc1cc(OC)nc(OC)n1` is 0.355 µM (active); for `CCCc1cc2c(n1Cc1cc(F)cc(F)c1)C(C)C1CN(C(=O)c3ccccc3)C(C)(C(=O)OC)C21` (stereo not given) it is “inactive”; for `CCN1CCN(S(=O)(=O)c2ccc(Cl)c(C(=O)Nc3nnc(CC(C)C)s3)c2)CC1` it is “inactive”. On the same count and under the same terms, the figure for `Cc1cccc(OC(=O)CN2C(=O)C3C4CCC(C4)C3C2=O)c1C` (stereo not given) is 12.6 µM (active). On the same count and under the same terms, the figure for `COCCn1c(=O)c(C)nc2cnc(Nc3cccc(OC)c3)nc21` is 1 µM (active). In the case of `Cc1ccc(NC(=O)CSc2nnc(-c3ccncc3)o2)cc1`, the AC50 entry is “inactive”. Same read-out and setting: the figure for `Cc1cc2nc(C)n(CCCN)c2cc1C` is 12.6 µM (active).

Take `CCc1nc2c(c(SC)nn2-c2ccccc2)c(N)c1C(=O)OC`: the AC50 was 0.631 µM (active).

For `CCOC(=O)c1c(C)oc2c1c(C=NC1CCS(=O)(=O)C1)c(O)c1ccccc12` (stereo not given), the AC50 is 1.26 µM (active).

With `CC1CCCC(C)N1CC(O)COCC1COc2ccccc2O1` (stereo not given), the AC50 result was “inactive”. The same measure, in the same setting: the entry for `CC(C)(C)C(=O)N1CCC(O)(CS(=O)(=O)Cc2ccc(Cl)cc2)CC1` is “inactive”. For the molecule `CCOC(=O)C1=C(c2ccccc2)N=c2s/c(=C\c3ccc(O)cc3)c(=O)n2C1c1cccs1` (stereo not given), the AC50 entry is “inactive”. As for `O=C(Nc1c(C(=O)N2CCOCC2)cnn1-c1ccccc1)c1ccco1`, the AC50 entry is “inactive”. On the same count and under the same terms, the same measure for `O=C1c2ccccc2C(=O)N1CC1CCCO1` (stereo not given): 14.1 µM (active). On the same count and under the same terms, the entry for `N#Cc1ccc(CN2CCCC3(CCN(S(=O)(=O)c4ccccc4)CC3)C2)cc1` is “inactive”; for `CN(CCc1ccc(Cl)c(Cl)c1)CCN1CCCCCC1` it is 31.6 µM (active). Same read-out and setting: the same measure for `Cn1c(=O)c(-c2cccc(C#N)c2)nc2cnc(Oc3ccccc3)nc21`: 1.58 µM (active). Take `CC(=O)Nc1nc2ccccc2n1Cc1ccccc1`: the AC50 is 14.1 µM (active). On to `C[n+]1cccc(CNC(=O)/C=N/O)c1`, for which the AC50 entry is “inactive”.

Take `CCOC(=O)c1cnc(N(C)C)nc1SC(=N)N`: the activity, negative = inhibition was -22.6% [at 2.29 µM] (inactive).

As for `Cc1ccc(N=CC2=C(O)CC(c3ccco3)CC2=O)cc1` (stereo not given), the half-maximal activity concentration (AC50) was 25.1 µM (active). Turning to `CCOC(=O)N/N=C1/C[C@@H](O)[C@@H](O)[C@@H]2[C@@H]3C(=O)N(Cc4ccccc4)C(=O)[C@H]3CC[C@H]12`, the activity, negative = inhibition is -4.78% [at 11.4 µM] (inactive). Regarding `COc1ccc(CCC(C)Nc2cccc(F)c2)cc1` (stereo not given), the AC50 is 3.55 µM (active). Regarding `Cc1ccc2nc(SCC(=O)Nc3nnc(SCC(N)=O)s3)[nH]c2c1`, the half-maximal activity concentration (AC50) is 14.1 µM (active). Turning to `C[C@@H]1CCCN(C[C@@H](O)CN2CCCc3ccccc32)C1`, the activity, negative = inhibition is -10.7% [at 11.4 µM] (inactive). As to `COC(=O)N1CCC2(CC1)CCN(c1ccccc1)CC2`, the AC50 entry was “inactive”.

On to `CC(/C=C/c1ccco1)=N/NC(=O)c1ccccc1Cl`, for which the AC50 is 17.8 µM (active). On the same count and under the same terms, the same measure for `O=C(Nc1ccccc1N1CCN(C(=O)c2ccccc2)CC1)c1cc(Br)ccc1Cl`: “inactive”; for `COc1ccc(CNc2ccnc(-c3ccc(N(C)C)cc3)n2)c(OC)c1`: 3.16 µM (active). With `C[C@@H](C(=O)Nc1ccc2ccccc2c1)[C@H]1C[C@]1(C)[C@H](NS(=O)(=O)c1ccc2ccccc2c1)c1ccccc1`, the AC50 result was “inactive”. Same read-out and setting: the same measure for `O=C(CSC1=NCCS1)N1CCN(c2ccc(Cl)cc2)CC1`: 14.1 µM (active).

For `COc1ccc(COC(=O)N/N=C2/C[C@@H](O)[C@@H](O)[C@@H]3[C@H]4C(=O)N(c5ccc(F)cc5F)C(=O)[C@@H]4CC[C@@H]23)cc1`, the activity, negative = inhibition is -3.56% [at 11.4 µM] (inactive). Turning to `O=C(NCC1CCCO1)C(c1cccnc1)N(C(=O)Cc1cccs1)c1ccccc1` (stereo not given), the AC50 was 12.6 µM (active). Still for that read-out and setting: the same measure for `O=S(=O)(c1ccccc1S(=O)(=O)N1CCCCC1)N1CCCCC1`: “inactive”; for `CCNC(=O)c1c(NC(C)=O)sc2c1CCCC2`: 1.26 µM (active); for `c1cc(NC2CC2)nc(-c2ccoc2)n1`: 0.251 µM (active). On the same count and under the same terms, the entry for `Cc1nc(C(=O)Nc2ccc(Cl)cc2Cl)nn1-c1cc(OC(C)C)c(Cl)cc1Cl` is “inactive”; for `COCCCNC(=O)C1CC(=O)N(CCc2ccc(OC)c(OC)c2)C1` (stereo not given) it is “inactive”; for `CN(C1CCCCC1)S(=O)(=O)c1ccc(NC(=S)NC(=O)c2cccs2)cc1` it is “inactive”. On the same count and under the same terms, the same measure for `C/C(=N\NC(=O)c1[nH]c2c([N+](=O)[O-])cc(C)cc2c1-c1ccccc1)c1cccnc1`: 1.26 µM (active).

With `O=C(O)CSSCC(=O)O`, the activity, negative = inhibition was -2.44% [at 11.4 µM] (inactive). As for `O=C(O)CN(CCN(CC(=O)O)CC(=O)O)CCN(CC(=O)O)CC(=O)O`, the AC50 entry was “inactive”. The same measure, in the same setting: the same measure for `CC(C)(C)NC[C@H](O)c1cc(O)cc(O)c1`: “inactive”.

With `CC(C)(CO)Cc1cc(C(C)(C)C)c(O)c(C(C)(C)C)c1`, the AC50 was 25.1 µM (active). Same read-out and setting: the figure for `COc1ccc(OC)c(/C=N/NC(=O)c2csc3ccccc23)c1` is 3.16 µM (active). Turning to `COc1ccc(-c2cc(C(=O)Nc3cc(OC)c(OC)c(OC)c3)no2)cc1OC`, the AC50 result was “inactive”. The same measure, in the same setting: the same measure for `Nc1ccc2c3c(cccc13)C(=O)NC2=O`: 1 µM (active); for `N=c1ccn2c(n1)O[C@@H]1[C@@H](O)[C@H](CO)O[C@H]12`: “inactive”.

On to `CC(=O)OC[C@H]1O[C@@H](O/N=C(\C)CCN2CCc3nc(-c4ccccc4)c(-c4ccccc4)cc3C2)[C@H](OC(C)=O)[C@@H](OC(C)=O)[C@H]1OC(C)=O`, for which the activity, negative = inhibition was -0.893% [at 11.4 µM] (inactive). As for `Cc1cccc(CNc2ncnc3ccc(-c4ccc5c(c4)OCO5)cc23)c1`, the AC50 was 0.501 µM (active). Turning to `O=C(NCc1n[nH]c(=S)n1-c1ccccc1)c1ccc(S(=O)(=O)N2CCOCC2)cc1`, the AC50 entry is “inactive”. As to `COc1ccc(-n2ncc3c(NCC4CCCO4)ncnc32)cc1` (stereo not given), the concentration at half-maximal activity (AC50) is 14.1 µM (active). On the same count and under the same terms, the same measure for `O=C(c1ccc(N2CCCCC2)c([N+](=O)[O-])c1)N(Cc1ccccc1)c1ccccn1`: 14.1 µM (active).
